# Assay outcomes (PubChem)
# 3T3 cytotox = NIH 3T3 cell cytotoxicity; NIH 3T3 viability, CellTiter-Glo ATP luminescence, 48-72 h; Potency, µM (doses to about 96.7 µM), inactives show top-dose activity change, negative = cytotoxicity, most hits filed as inhibitors; 4.3% of 94,000 active; AID 1345082; also: nearly all actives have a fitted effect of over 55% in size
#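 NIH 3T3 cells at 400 cells/well received 23 nL of compound by pintool and were incubated 48 or 72 h at 37 °C. Viability was read as ATP-coupled CellTiter-Glo luminescence.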
# HEK293 tox = kills HEK 293 cells. HEK 293 viability, ATP luminescence (CellTiter-Glo), 48-72 h. Potency, µM (top dose mostly 115 µM), inactives show top-dose activity change, negative = cytotoxicity, hits mostly inhibitors. 6.6% of 94,000 active. AID 1345083; also: nearly all actives have a fitted effect of over 60% in size
#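 Cells seeded first (HEK 293, 250 cells/well), then compound added by pintool. Incubation ran 48 or 72 hr at 37 degree Celsius. CellTiter-Glo was added and luminescence imaged after 10 min at room temperature.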
# GPT2 inh = blocks human glutamate pyruvate transaminase 2. Q8TD30. Recombinant GPT2, coupled pyruvate oxidase/HRP Amplex Red fluorescence. Potency, µM (highest dose often 57.7 µM), for inactives: top-dose activity change, negative = inhibition, most hits filed as inhibitors. 0.25% of 100,000 active. AID 1671188; also: nearly all actives have a fitted effect of over 60% in size
#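 Fluorescence of coupled pyruvate oxidase/HRP/Amplex Red system (50uM Amplex, 30 min, dark) reports pyruvate formed by GPT2. Enzyme reaction: 10ng/uL GPT2, 2mM L-alanine, 250uM a-KG, 30 min room temperature, pH 7.5; 50uM AOA control.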
# hNpr1 antagonist = antagonists of human natriuretic peptide receptor Npr1; P16066; 1.6% of 76,000 active; HEK293 hNpr1 GloSensor cGMP, ANP-stimulated luminescence; Potency, µM (series often up to 46.3 µM), without a hit: at the top dose activity change, negative = inhibition, most hits filed as inhibitors; calls by dose curve; also: nearly all actives have a fitted effect of over 60% in size
#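 Compound pre-incubated 30 min at room temperature on GloSensor-loaded HEK293 cells stably carrying hNpr1 and the pGS-40F cGMP biosensor. Stimulation uses hNppA at 0.1 nM final; luminescence is taken at baseline and 20 min post-agonist.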
# Luciferase inh = blocks purified firefly luciferase enzyme activity. 2.5% of 76,000 active. purified P. pyralis luciferase, luminescence, biochemical. P08659. AID 1347043. Potency, µM (series often up to 115 µM), hits mostly inhibitors; also: nearly all actives have a fitted effect of over 65% in size
# Target sequence (P08659 whole entry, looked up): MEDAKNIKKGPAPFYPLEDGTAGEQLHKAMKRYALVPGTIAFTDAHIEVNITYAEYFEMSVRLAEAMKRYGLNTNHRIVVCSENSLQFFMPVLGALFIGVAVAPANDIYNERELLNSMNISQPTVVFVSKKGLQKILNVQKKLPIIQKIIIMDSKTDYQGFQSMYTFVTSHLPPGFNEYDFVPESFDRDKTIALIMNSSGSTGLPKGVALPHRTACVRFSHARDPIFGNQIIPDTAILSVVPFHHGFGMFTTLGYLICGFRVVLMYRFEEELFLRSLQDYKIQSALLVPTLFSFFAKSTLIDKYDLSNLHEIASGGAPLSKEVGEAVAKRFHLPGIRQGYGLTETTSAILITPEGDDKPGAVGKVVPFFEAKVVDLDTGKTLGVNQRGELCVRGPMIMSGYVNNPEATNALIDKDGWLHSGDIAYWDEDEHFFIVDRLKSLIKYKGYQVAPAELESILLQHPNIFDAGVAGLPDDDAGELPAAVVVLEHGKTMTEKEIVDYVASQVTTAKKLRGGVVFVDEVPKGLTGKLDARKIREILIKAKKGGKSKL
#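 Inhibitors were tested against purified firefly luciferase in a biochemical, low-substrate format (both substrates at 10uM) and luminescence measured with a CCD imager.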
# * hit, by the source's call; i = inactive; ? = inconclusive; . = no result shown; ! = not confirmed by another sample; [ ] = dose if it differs, or a comment. Most compounds without a hit are left out; they make up all but 10% or so of the library. Unless noted, calls follow the shape of the dose curve; as a rule, active = well fitted curve in the direction sought with a large enough effect; inconclusive = small, poorly fitted or top-dose-only effect, or another doubt; inactive = no such curve, though single readings can be large; an effect the other way counts as inactive or inconclusive. % is scaled to controls: 0 for no effect and ±100 for the full control effect; potency is read from the fitted curve at half-maximal effect.
SMILES,3T3 cytotox,HEK293 tox,GPT2 inh,hNpr1 antagonist,Luciferase inh
CCn1cc(-c2cc3c(cn2)CN(Cc2cccnc2)CCN3)cn1,2%[138 µM],?,3%[88.5 µM],2%[70.6 µM],63µM*
O=C(Cc1cccc(F)c1)N1CC(Oc2cccc(-c3nc(-c4ccccc4)no3)c2)C1,35µM*,?,-6%,.,.
O=C(c1cn(CCc2ccccc2)nn1)N1CCC(OCc2ccccn2)CC1,-24%,-12%,i,-2%,i
Cc1nn(-c2ccc(C(F)(F)F)cc2)c(C)c1[C@@H]1C=C[C@@H](NC(=O)Nc2cccc(C#N)c2)C1,25µM*,?,-12%,?,7.1µM*
O=C(NCCc1ccc(Cl)cc1)c1cc(-c2cc(Cl)cc(Cl)c2)c2nncn2n1,-8%,-1%,i,.,.
CCOC(=O)[C@H]1CN(C(=O)c2ccc3c(c2)OCCCO3)[C@]2(C)C(=O)N(CCOC)c3ccccc3[C@H]12,-26%,?,.,.,.
Cc1cc(C(=O)N2CCC3(CC2)c2[nH]c4ccccc4c2CCN3C)n(C)n1,-16%,40µM*,i,5%,i
O=C(c1ccc2cc[nH]c2c1)N1CCC(n2cc(-c3nc(-c4ccccc4)no3)nn2)CC1,?,40µM*,i,-22%,?
O=C(NCC1CC1)C1CCCCN1Cc1ccc(-c2cccs2)cc1 (stereo not given),18µM*,?,2%,.,.
Cc1noc(-c2nc(-c3cccc(Br)c3)no2)n1,0%,?,-9%,-15%,?
O=C1NCc2ccccc2CC12CCCCN2CC1CC=CCC1 (stereo not given),-10%,-11%,i,.,.
CCc1[nH]c2c(CNC(=O)c3n[nH]c4c3CCC4)cc(C)cc2c1C,35µM*,35µM*,-13%[11.5 µM],-17%,i
Cc1noc(-c2ccc(OC3CN(C(=O)C(C)c4ccccc4)C3)cc2)n1 (stereo not given),?,?,?,?,i
COc1cccc(-c2cnc([C@@H]3COCCN3Cc3cnc4ccccc4c3)[nH]2)c1,-22%[138 µM],100µM*,3%[88.5 µM],-28%[70.6 µM],i
OC[C@@H]1CNC[C@H]1C1CCN(Cc2ccc(OC(F)(F)F)cc2)CC1,?,40µM*,i,-2%,i
COCc1nc(C2CCN(C(=O)Cc3c[nH]c4ccccc34)C2)no1 (stereo not given),2%,i,i,-1%,i
O=C(Nc1cccc(Br)c1)c1cnc(-c2ccccc2)nc1-c1ccncc1,?,40µM*,-14%,?,i
CCOc1ccc2c(n1)CCN(C(=O)Nc1ccc(C)c(C)c1)C2,?,?,i,-10%,28µM*
CCNc1ncnc2sc3c(c12)CCN(Cc1ccco1)C3,?,?,i,-14%,i
COc1cncc(NC(=O)C2=NO[C@@H]3CN(Cc4cccc(F)c4)C[C@H]23)c1,?,-22%[172 µM],-12%[88.5 µM],-11%[70.6 µM],i
CN(C)C(=O)NCCNC(=O)c1ccc(-c2cccc(C(F)(F)F)c2)cc1,?,28µM*,.,.,.
COc1ccc(CN2CC(O)CN([S+](=O)([O-])c3ccc(C)cc3)CC2=O)cc1 (stereo not given),?,-27%,.,.,.
O=C1NC2(CCCN(Cc3ccsc3)C2)COc2ccccc21 (stereo not given),40µM*,79µM*,i,-21%[70.6 µM],i
COc1ccc(Cn2cc(-c3ccc(F)c(C(N)=O)c3)cn2)cc1,?,?,-10%,-1%,i
Cc1cc(C)cc(N2CCC(N3CCC(CCC(=O)NC4CC4)CC3)CC2)c1,2%,i,i,12%,i
SMILES,3T3 cytotox,HEK293 tox,GPT2 inh,hNpr1 antagonist,Luciferase inh
O=C(C1CCC1)N1CCC(Oc2cccc(F)c2)C1 (stereo not given),-1%,-3%,-11%,3%,i
Cc1ccsc1C(=O)N1CCC2(CC1)NCCc1c2[nH]c2ccccc12,-27%,45µM*,i,-31%,i
O=C(NCc1ccc(F)cc1)C1CCN(c2nccc(Nc3ccccc3Cl)n2)CC1,?,?,4%,.,.
COC(=O)[C@@H]1Cc2ncn(Cc3ccc(OC)cc3)c2CN1S(=O)(=O)c1ccc(OC)cc1,?,-5%,-12%,2%,i
CC(C)Cn1ccc2c(NC(=O)CC[C@H]3NC(=O)c4ccccc4NC3=O)cccc21,-16%,?,i,-12%,?
O=C(c1ccc(F)cc1)N1CCN(c2nc3ncccc3o2)CC1,-22%[138 µM],-2%[172 µM],i,4%[70.6 µM],i
COCCn1c(=O)c2c(n1Cc1ccccc1)CN(C(=O)COc1ccccc1)CC2,22µM*,i,1%[88.5 µM],-2%[70.6 µM],i
COc1ccc(-c2[nH]nc3ncc(-c4ccc(CO)cc4)nc23)cc1F,28µM*,35µM*,3%[88.5 µM],0%[70.6 µM],i
CCN1c2cc(C(=O)Nc3cccc(SC)c3)ccc2C(=O)N2CCCCCC21 (stereo not given),22µM*,22µM*,i,?,i
CCCCn1c(=O)c(C(=O)NCc2cccc(Cl)c2)nc2cccnc21,35µM*,?,i,.,.
CN(CCc1nc2ccc(Cl)cc2[nH]1)c1cc(C2CC(O)C2)nc(N)n1 (stereo not given),-12%,-6%,0%,-8%,i
O=C([C@@H]1C[C@H](c2ccc(F)cc2)N(Cc2ccccc2Cl)C1)N1CCN(CCO)CC1,?,?,-24%,-16%,i
COc1ccc(OCc2nc(C3CN(C(=O)Cc4c[nH]c5ccccc45)C3)no2)cc1,?,45µM*,i,?,i
CCCNCc1ccc(-c2ccccc2)o1,i,-6%,?,-1%,i
CN1c2cc(C(=O)Nc3cccc(OC(F)(F)F)c3)ccc2C(=O)N2CCCCCC21 (stereo not given),-14%,?,i,-25%,i
COC(=O)[C@@H]1Cc2c([nH]c3ccccc23)[C@H]2C[C@@H](NCCO)C[C@@H](c3ccc(F)cc3)N21,28µM*,28µM*,-4%,2%,i
Cc1noc(-c2ccc(C(C)(C)C)cc2)c1C(=O)NCc1cc(F)cc(F)c1,-23%,?,5%,2%,i
CN(C)C(=O)c1cccnc1OC1CCN(C(=O)Nc2ccc(F)cc2F)C1 (stereo not given),0%,3%,i,4%,i
